Where “and” joins values, the source holds several entries; their conditions need not be identical. Equal entries are not always repeated. Compounds without any hit were thinned out: in the full panel of roughly 79,000, 15% have a hit. Values without a mark were called inactive. Calls of active or inactive are those of the source. Cut-off read from the data, not from the text of the source: active = growth inhibition above about 70%; inactive = the rest.
Assay: NCI Yeast Anticancer Drug Screen. Data for the mgt1 strain (AID 153)
Details: S. cerevisiae mgt1 mutant growth inhibition, active compounds read high
Method: Growth inhibition of yeast strains with defined genetic alterations is measured as a screen for potential anti-cancer activity. Selected strains with alterations in DNA damage repair or cell cycle control were exposed to compounds and growth inhibition was measured relative to vehicle treated controls. The strain used in this assay is mgt1

Row | SMILES | growth inhibition (at 1.2 µM) | growth inhibition (at 3.7 µM) | growth inhibition (at 11.0 µM) | growth inhibition (at 33.0 µM) | growth inhibition (at 100.0 µM)
1 | COc1ccc2[nH]c3c(C)c4cc[n+](C)cc4c(C)c3c2c1 | 15% and 2% | 28% and 12% | 26% and 24% | 38% and 29% | 39% and 55%
2 | O=c1c(Br)cc2c(-c3ccccc3)c3cc(Br)c(O)c(Br)c3oc-2c1Br | 0% | -2% | 9% | 28% | 23%
3 | CCCCCCCCCCCCCCCCOCC(Cl)COP(=O)(O)OP(=O)(O)OCC1OC(n2cnc3c(N)ncnc32)C(O)C1O (stereo not given) | 15% | 14% | 55% | 68% | 85% (active)
4 | Cc1ccc(C(C)C)c(C(=C2C=CC(=[N+](C)C)C=C2)c2c(C(C)C)ccc(C)c2O)c1O | -2% | 0% | 98% (active) | 94% (active) | 85% (active)
5 | O=C(O)[C@H]1[C@@H](C2CCCCC2)O[C@@H](C2CCCCC2)O[C@H]1C(F)(F)F | 0% | -4% | 10% | -17% | 0%
6 | O=Cc1ccccc1B(O)O | 0% | 2% | 76% (active) | 99% (active) | 99% (active)
7 | O=C1c2ccccc2-c2ccc(NC(=O)C3CCCCC3C(=O)O)cc21 (stereo not given) | -2% | -2% | -3% | 13% | 72% (active)
8 | NNc1nnc(-c2ccccc2)nc1Cc1ccccc1 | 16% | 21% | 21% | 97% (active) | 88% (active)
